Assay results published in PubChem BioAssay (NCI).
Several values for one entry are separate records, joined by “and”; a condition that tells them apart may be missing. Equal values may be shown once. Compounds without any hit were thinned out: in the full panel of roughly 83,000, 20% have a hit.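 Results are percent growth after 48 hours of single-concentration exposure. 100 means growth as in untreated cells, lower positive values show inhibition; negative values down to -100 show cell death.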 Activity calls are given as the source filed them. The calls were made as follows: active = growth percent below 10; inactive = the rest.

Key:
Assay in all cases: NCI-60 one-dose screen, 48 h (100 = growth as untreated, 0 = no growth, -100 = all killed)
Conditions in all cases: 10 µM unless noted
[1] = system: SK-MEL-2 melanoma
[2] = system: EKVX NSCLC
[3] = system: SN12C renal
[4] = system: UO-31 renal
[5] = system: TK-10 renal
[6] = system: ACHN renal
[7] = system: CAKI-1 renal
[8] = system: A498 renal
[9] = system: CCRF-CEM leukemia
[10] = system: MOLT-4 leukemia
[11] = system: SR leukemia
[12] = system: RPMI-8226 leukemia
[13] = system: OVCAR-8 ovarian
[14] = system: OVCAR-5 ovarian
[15] = system: OVCAR-4 ovarian
[16] = system: SK-OV-3 ovarian
[17] = system: IGROV1 ovarian
[18] = system: OVCAR-3 ovarian
[19] = system: HS 578T breast
[20] = system: NCI/ADR-RES ovarian

Measured: growth

Brc1ccc(/C=C(/C2=NCCN2)n2ccc3ccccc32)cc1
inactive: [1] 90.9% | [2] 79% | [3] 73.8% | [4] 37.2% | [5] 68.1% | [6] 68.7% | [7] 39.7% | [8] 87.4% | [9] 59.6% | [11] 30.4% | [12] 86.1% | [13] 72.3% | [14] 72.9% | [15] 67.7% | [16] 82% | [17] 60.7% | [18] 77.6% | [19] 78.2% | [20] 65.9%
active: [10] 9.21%

CC[C@]1(O)CC2CN(CCc3c([nH]c4ccccc34)C(C(=O)OC)(c3cc4c(cc3OC)N(C=O)[C@H]3[C@@](O)(C(=O)OC)[C@H](OC(C)=O)[C@]5(CC)[C@@H]6C[C@@H]6CN6CC[C@]43[C@@H]65)C2)C1 (stereo not given in full)
active: [8] -20% | [16] -17.7% | [17] 8.34% | [18] -53.6% | [19] -2.32% | [20] -6.57%
inactive: [1] 11.6% | [2] 43.4% | [3] 30.1% | [4] 31.1% | [5] 50% | [6] 30.9% | [7] 32.1% | [9] 13.6% | [10] 13.1% | [11] 12.7% | [12] 23.4% | [13] 10.3% | [14] 29.6% | [15] 45.5%

O=[N+]([O-])c1ccc(S(=O)Cc2ccccc2)c([N+](=O)[O-])c1 (stereo not given)
active: [4] -24.9% and -40.3% | [6] -58.6% and -91.6% | [9] -15% and 0.711% | [11] 1.64% and -8.84%
inactive: [1] 82.9% and 87.7% | [2] 90.4% | [3] 62.5% and 87.4% | [8] 98% and 85.1% | [12] 72.8% and 27.5% | [13] 45.8% and 94.9% | [14] 82.4% and 93.3% | [16] 104% and 109% | [17] 89.9% and 106% | [19] 118% and 95.2% | [20] 90.9% and 90.6%
81.6% (inactive) and 1.31% (active): [10]
35.8% (inactive) and -14.6% (active): [7]
59.7% (inactive) and 1.6% (active): [15]
32.5% (inactive) and -27.2% (active): [5]
13.9% (inactive) and -74.6% (active): [18]

COc1ccc(C2=C(CN)C(O)NC(=NCC(=O)c3ccc4ccccc4c3)N2)cc1 (stereo not given)
inactive: [1] 99.9% | [2] 113% | [3] 103% | [4] 81% | [5] 98.1% | [6] 94.5% | [7] 94.5% | [8] 118% | [9] 110% | [10] 98% | [11] 99.4% | [12] 119% | [13] 98.8% | [14] 99.8% | [15] 107% | [16] 89.4% | [17] 102% | [18] 99.9% | [19] 116% | [20] 103%

COc1ccccc1/C=C/C(=O)/C=C/c1ccccc1OC
-2.31% (active) and 18.6% (inactive): [20]
17.5% (inactive) and 4.88% (active): [7]
-25.9% (active) and 16.5% (inactive): [13]
5.47% (active) and 14.6% (inactive): [16]
16.2% (inactive) and 7.78% (active): [11]
active: [1] 2.6% and 1.3% | [3] -27.2% and -3.57% | [4] -89.9% and -54.9% | [5] -11.8% and 0.143% | [6] -62.5% and -84.2% | [12] 7.24% and 1.3% | [14] -15.7% and -6.94% | [17] -53.8% and -46.1% | [18] -29.1% and -36.7%
-48.3% (active) and 22.8% (inactive): [8]
-0.48% (active) and 50.4% (inactive): [19]
15.5% (inactive) and 6.56% (active): [9]
inactive: [2] 12.6% | [10] 14.8% and 12.1% | [15] 20.6% and 13%

COc1cc(C(=O)c2ccccc2C(=O)O)c(OC)c2c1CCCC2
inactive: [1] 115% | [2] 87.7% | [3] 96.4% and 98.3% | [4] 81.9% and 84.1% | [5] 67.5% and 107% | [6] 102% and 103% | [7] 98.2% and 98.9% | [8] 52.8% and 110% | [9] 113% and 90.4% | [10] 86.3% and 95.7% | [11] 67.3% and 94.9% | [12] 108% and 93.7% | [13] 104% and 101% | [14] 112% and 106% | [15] 99.3% and 98.9% | [16] 113% and 106% | [17] 127% and 105% | [18] 93.3% and 105% | [19] 103% and 112% | [20] 103% and 104%

C=CCNC(=O)Cc1c(-c2ccc(OC)cc2)oc2c(OC)c3c(c(OC)c12)OCO3
inactive: [1] 108% | [2] 107% | [3] 94.6% | [4] 80.8% | [5] 110% | [6] 104% | [7] 87.8% | [8] 55% | [9] 94.1% | [10] 99.7% | [11] 97.4% | [12] 97.5% | [13] 95.9% | [14] 101% | [15] 102% | [16] 110% | [17] 82.3% | [18] 118% | [19] 103% | [20] 98.2%

O=C(CCl)n1nnnc1Cc1ccccc1
inactive: [1] 86.9% | [2] 105% | [3] 92.2% | [4] 74.3% | [5] 88.1% | [6] 95.1% | [7] 92.4% | [8] 109% | [9] 86.3% | [10] 94.2% | [11] 93.5% | [12] 96.3% | [13] 91.1% | [14] 95.9% | [15] 105% | [16] 93.6% | [17] 107% | [18] 112% | [19] 121% | [20] 101%

COc1ccc(/C=C(\C#N)c2cc3ccccc3[nH]2)cc1
inactive: [1] 26.2% | [2] 45.3% | [3] 42.2% | [4] 46.9% | [5] 53.6% | [6] 56.5% | [7] 33.9% | [8] 32.1% | [9] 13.5% | [10] 24.4% | [11] 11.4% | [12] 14.9% | [13] 32% | [14] 42.5% | [15] 62.4% | [16] 47.7% | [17] 45.7% | [18] 14.1% | [19] 22.9%
active: [20] -6.87%

Cc1ccc(C(=O)Nc2nc3c(s2)CN(Cc2ccccc2)CC3)cn1
inactive: [1] 93% | [2] 90.4% | [3] 89.7% | [4] 80.5% | [5] 89.4% | [6] 100% | [7] 65.2% | [8] 89.9% | [9] 85.5% | [10] 95.6% | [11] 64% | [12] 77.8% | [13] 95.7% | [14] 103% | [15] 78.7% | [16] 89.2% | [17] 82.4% | [18] 88.1% | [19] 98.3% | [20] 70.5%

NC(=O)c1c(NC(=O)/C=C/c2cccs2)sc2c1CCC(=O)C2
active: [4] 5.7% | [6] 5.27% | [12] -9.58%
inactive: [1] 49.7% | [2] 40.4% | [3] 23.1% | [5] 43.9% | [7] 14.2% | [8] 115% | [9] 10.5% | [10] 21.8% | [11] 11.2% | [13] 20.2% | [14] 79.3% | [15] 14.2% | [16] 94.7% | [17] 24.4% | [18] 13.8% | [19] 26.7% | [20] 52.4%

O=C(N/N=C/c1ccc(O)cc1O)c1cccc(Nc2ccnc(C(F)(F)F)c2)c1
inactive: [1] 60.7% | [2] 28% | [3] 25% | [4] 34.7% | [5] 42.6% | [6] 30.3% | [7] 40.3% | [8] 44.9% | [10] 12.2% | [11] 21.7% | [12] 30.8% | [13] 22.7% | [14] 47.8% | [15] 39.9% | [16] 25.1% | [17] 34.2% | [18] 32% | [19] 44.8% | [20] 49.6%
active: [9] 6.22%

CCOc1ccccc1NC(=O)c1cc2ccccc2cc1O
inactive: [1] 37.4% | [2] 75% | [3] 42.8% | [4] 23.7% | [5] 50.6% | [6] 29.3% | [7] 45.7% | [8] 32.7% | [9] 32.4% | [10] 44.6% | [11] 45.5% | [12] 25.8% | [13] 52% | [14] 114% | [15] 61% | [16] 81.3% | [17] 60.3% | [18] 18.2% | [19] 51.6% | [20] 28.7%

COc1ccc2c(c1)oc1c(C)c3c(c(C)c12)C(=O)N(Nc1ccccc1)C3=O
inactive: [1] 99% | [2] 108% | [3] 97% | [4] 84% | [5] 114% | [6] 99.4% | [7] 91.5% | [8] 117% | [9] 111% | [10] 99.8% | [11] 104% | [12] 112% | [13] 104% | [14] 92% | [15] 100% | [16] 92% | [17] 102% | [18] 105% | [19] 105% | [20] 112%
